# Compound activity (PubChem BioAssay)
# Compounds with a hit are over-represented: about 7.3% of the library has one in this group of screens.
# HCV inhibitor – blocks hepatitis C virus; Huh7.5.1 HCVcc-Cre infection, luciferase reporter, 44 h; Potency, µM (doses to about 41.8 µM), inactives show at the highest dose activity change, negative = inhibition, hits mostly inhibitors; hit rate 3.4% among 340,000; active = well fitted inhibition curve with a large enough effect; inconclusive = small, poorly fitted or top-dose-only effect, or another doubt; inactive = no such curve, though single readings can be large or run the other way; note: potency is the fitted concentration of half-maximal effect
#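 HCVcc-Cre virus at an moi near 0.5 was added right after compound to cells cultured 4 h from seeding (1,000 cells/well). Luciferase activity was determined 44 h later, 15 min after substrate addition at RT.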
# HCMV inh – inhibitors of human cytomegalovirus; hit rate 4.5% among 410,000; activity change, negative = inhibition, % at 57.5 µM; HFF cells, HCMV-luciferase reporter, 72 h; active compounds read low; in the data active = activity change below about -60%; inconclusive = no clear call, values can overlap the other calls; inactive = above about -39%
#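 After 16 h attachment at 37C, HFF cells received test compound and HCMV-luciferase (1 PFU/cell); reporter luminescence read 72 h later, data normalized against buffer-only and known inhibitor Salinomycin.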
# Vaccinia mCherry – inhibitors of vaccinia virus infection (mCherry reporter signal); AID 720579; hit rate 0.63% among 310,000; Vaccinia virus mCherry reporter infection, fluorescence; Potency, µM (top dose mostly 36.5 µM), without a hit: at the top dose activity change, negative = inhibition, actives largely listed as inhibitors; calls by dose curve; tested in A549 cells; note: potency is the fitted concentration of half-maximal effect; nearly all actives have a fitted effect of over 35% in size
# VACV Venus inh – inhibitors of vaccinia virus (Venus reporter); Potency, µM (titrated, usually from 36.5 µM), inactives show at the highest dose activity change, negative = inhibition, usual class: inhibitors; Vaccinia virus Venus reporter expression, fluorescence; hit rate 0.46% among 330,000; AID 720580; calls by dose curve; tested in A549 cells; note: potency is the fitted concentration of half-maximal effect; nearly all actives have a fitted effect of over 30% in size
# FMDV inh – blocks foot and mouth disease virus; FMDV antiviral cell-based qHTS; Potency, µM (series often up to 57.9 µM), for the others: at the highest dose activity change, negative = inhibition, actives largely listed as inhibitors; hit rate 1.2% among 410,000; AID 1159524; calls by dose curve; tested in HEK293T cells; note: read-out not given here; potency is the fitted concentration of half-maximal effect; nearly all actives have a fitted effect of over 45% in size
# The depositor's hits bear a star; i = inactive; ? = inconclusive; . = not tested or not shown; ! = not active in a repeat; [ ] = another dose, or the depositor's remark. % is set by controls: 0 for no effect and ±100 for the full control effect.
SMILES,HCV inhibitor,HCMV inh,Vaccinia mCherry,VACV Venus inh,FMDV inh
Cc1ccc(S(=O)(=O)Nc2cc(Cl)c3oc4c(c3c2)CCCC4)cc1,.,-2,-13%,-7%,41%
CN(C)c1nc(-c2ccccn2)nnc1-c1ccccc1,?,-103*,8.9µM*,?,-2%
COc1ccc(CN(C)C(=O)c2cccc(C(=O)N(C)Cc3ccc(OC)cc3)c2)cc1,11µM*,-71*,.,.,-24%
CC(=O)c1c(C)n(CC(=O)NCc2ccc3c(c2)OCO3)c2ccccc12,10µM*,?,-8%,-24%,.
O=C(/C=C/c1ccccc1)CCN1CCOCC1,?,-17,10µM*,?,?
Cc1ccc(S(=O)(=O)NCc2cccnc2)cc1C,3%,-86*,-4%,-11%,36%
COc1ccc(CN(C)CC2CCCN(CCc3ccccc3C)C2)cc1O (stereo unspecified),?,-31,-13%,-26%,-11%
Fc1cccc(Cl)c1-c1nnc2ccc3ccccc3n12,10µM*,-84*,.,.,-8%
COc1cccc(NC(=O)Cn2c(=O)n(-c3cccc(OC)c3)c(=O)c3sc4ccccc4c32)c1,.,-29,-11%,-17%,4%
CC1CCN(S(=O)(=O)c2ccc(Oc3ccc([N+](=O)[O-])cc3)cc2)CC1,?,-77*,?,?,?
Cc1oc(-c2ccccc2NC(=O)c2cccnc2)nc1CNC(=O)c1ccc(N(C)C)cc1,.,.,-8%,-2%,4%
Cc1cccc(/C=C/c2onc(C)c2S(=O)(=O)N2CCC(C(=O)N3CCCCC3)CC2)c1,10µM*,0,-29%,-14%,-24%
CCC(NC(=O)Nc1ccc(O)cc1)(C(F)(F)F)C(F)(F)F,-4%,-70*,.,4%,-24%
COc1ccc(C(=O)OCC2CC(c3ccccc3)=NO2)cc1OC (stereo unspecified),?,4,.,.,-21%
COc1ccc(NC(=O)Cc2coc3cc(C)c(C(C)C)cc23)cc1S(=O)(=O)N1CCOCC1,7.1µM*,-67*,?,?,0%
c1ccc(COc2cccc(-c3cc4nc(NCCN5CCOCC5)ccn4n3)c2)cc1,.,0,-16%,-5%,-8%
O=C1NN(C(=O)Nc2ccc(Br)cc2)C(c2ccccc2)C1c1ccccc1 (stereo unspecified),.,.,.,.,24%
CC(NC(=O)c1nn(C)c2c1CSc1ccccc1-2)c1ccccc1 (stereo unspecified),.,37,-12%,-13%,23%
C[C@]12c3[nH]c4ccc(Cl)cc4c3CCN1C(=O)[C@@H](CC(=O)NCc1cccc(C(F)(F)F)c1)C[C@@H]2C(=O)N1CCCCC1,25µM*,-104*,?,?,?
Cc1nc(N)c(CC(Br)CBr)c(Cl)n1 (stereo unspecified),-12%,-68*,.,.,-25%
CC(C)c1ccccc1NC(=O)CN(c1ccccc1)S(=O)(=O)N(C)C,.,-10,-12%,3%,-12%
O=C(COc1ccccc1)NNc1nc2c(F)cc(F)cc2s1,8%,-36,.,.,4%
O=C(Nc1ccc2nc(N3CCOCC3)sc2c1)c1cc2ccccc2o1,.,44,?,-9%,-29%
COc1ccc(-c2nc(C)c(CCNS(=O)(=O)c3cc(C)c(C)cc3C)s2)cc1,.,-23,-20%,-14%,53%
COc1ccc(-c2sc3ccccc3c2-c2ccc(O)cc2)cc1,?,-30,?,-20%,-20%
SMILES,HCV inhibitor,HCMV inh,Vaccinia mCherry,VACV Venus inh,FMDV inh
COc1ccc(N2CCN(C(c3ccccc3)c3nnnn3C(C)C)CC2)cc1 (stereo unspecified),.,.,-11%,-18%,.
CSc1ccc(CNC(=O)CN2C(=O)C3CCCCN3c3ccc(C(=O)N4CCCC4)cc32)cc1 (stereo unspecified),.,-9,-4%,-2%,-2%
CCOC(=O)C1=C(C)N=c2s/c(=C\c3ccncc3)c(=O)n2C1c1ccc2c(c1)OCO2 (stereo unspecified),?,-13,.,-18%,25µM*
Cc1cc2oc(=O)cc(CN3CCN(c4ccccc4)CC3)c2cc1Cl,.,-32,24%,-10%,-12%
CN(CC(=O)Nc1cccc(S(=O)(=O)N2CCOCC2)c1)CC(=O)Nc1ccc(Cl)c(C(F)(F)F)c1,?,-75*,-30%,?,?
CCCC(O)(c1ccc(Cl)cc1)C(CN1CCOCC1)c1ccccc1 (stereo unspecified),?,-28,-4%,-18%,-27%
c1csc(CNc2ncnc3ccc(-c4ccoc4)cc23)c1,.,-92*,.,.,-29%
c1ccc(Sc2ncnc3ccccc23)cc1,21%,-74*,?,-15%,9%
Cc1ccc(CN2CCN(CC(=O)NCc3ccccc3Cl)C2=O)cc1,.,2,-7%,-12%,11%
CCCCCOc1ccc(NC(=O)C(=O)NCCCn2ccnc2)cc1,?,-20,.,.,-22%
O=C(Nc1cc(Oc2ccccc2)cc([N+](=O)[O-])c1)C12CC3CC(C1)CC(n1cnc(Cl)n1)(C3)C2,10µM*,47,.,.,-18%
COc1cc2c(NC3CCN(C)CC3)nc(N3CCCN(C)CC3)nc2cc1OCCCCCN(C)C,.,.,?,13µM*,.
O=C(c1ccc(S(=O)(=O)N2CCCCCC2)cc1)N1CCN(c2ccccc2)CC1,-2%,-8,-22%,-4%,-26%
O=C(NCc1ccccn1)c1ccc(N2CCCC2)c([N+](=O)[O-])c1,-2%,-28,i,-4%,11%
COc1cccc(Cl)c1NC(=O)N1CCN(c2cc(C)nc3ccccc23)CC1,10µM*,-80*,-24%,?,?
CCCn1c(SCC(=O)Nc2ccccc2N2CCCCC2)nc2c1c(=O)n(C)c(=O)n2C,10µM*!,?,-29%,-18%,.
O=C(Cc1ccc(Cl)cc1)NO,.,.,-23%,-11%,.
COc1ccc(/C=N/NC(=O)COc2ccccc2-c2ccccc2)cc1,5.6µM*,-68*,?,3.5µM*,?
O=C(NCCCn1ccnc1)C(=O)NCc1ccc(Cl)cc1,13%,17,-1%,9%,0%
N=C1S/C(=C\c2ccco2)C(=O)N1c1nccs1,?,-115*,?,-23%,-2%
C=CCS(=O)(=O)c1nc2ccccc2s1,?,-97*,.,?,?
C=CCNC1=C(Cl)C(=O)c2ccccc2C1=O,?,68,?,13µM*,-14%
O=C(Nc1cccc(S(=O)(=O)C(F)F)c1)c1ccc(S(=O)(=O)N2CCOCC2)cc1,-13%,7,5%,-14%,?
CCOc1ccc(CNC(=O)c2cccc(NC(=O)N3CCSc4ncccc43)c2)cc1OC,.,?,-9%,-9%,14µM*
